Structures are written as SMILES. Out of some 69,000 compounds screened, about 8,600 (12%) showed an effect of 50% or more. Shown is part of a subset that was picked to be rich in strong results.

Data on 51 molecules can be found in ChEMBL document CHEMBL4513216, “Probing the Open Global Health Chemical Diversity Library for Multistage-Active Starting Points for Next-Generation Antimalarials” (ACS Infect Dis, 2020).

The test system of the assay is Plasmodium berghei. The assay can be described thus: Screen against P. berghei liver stage (PbLuc), transformed with Luciferase, at 10uM. The note with it: tested at 10 uM. It counts as functional, HepG2.
Regarding `CC(C)CCNC(=O)CNC(=O)N1CCc2c([nH]c3ccc(Cl)cc23)C1`, the INHIBITION was determined as -2.13%.

Turning to `COc1cc(NCc2ncc[nH]2)ccc1Br`, the INHIBITION came out at 74.4%.

Consider `c1cnc(Nc2cncc(C3CCCN3)n2)cn1` (stereo unspecified), for which the INHIBITION is given as 31.6%.

For the molecule `CCc1ccc(C2CCCCCN2C(=O)CNC(=O)NC2CC2)o1` (stereo unspecified), the INHIBITION was 68%.

Turning to `Cc1noc(C)c1CN1C[C@@H]2C[C@@H](C)O[C@@H]2C1`, the INHIBITION turned out to be -10.2%.

As to `CC(C)(C)NC[C@@H]1CCC[C@@H]2CN(Cc3csnn3)C[C@@H]21`, the INHIBITION is -39.2%.

For the molecule `Cc1cccc(CN2CC[C@H]3[C@H]2CCN3C(=O)c2cnn(C)c2)n1`, the INHIBITION is -0.554%.

`Cn1ccnc1CN1CCN(Cc2cc(C#N)ccc2F)CC1`: the INHIBITION is on record as 35.3%.

As for `COCc1nc(CNc2cc(C)nc(-c3ccccc3)n2)no1`, the INHIBITION worked out at -7.81%.

Take `Cc1ccc(CN2C(=O)CCC2C(=O)Nc2cnn(C)c2)o1` (stereo unspecified): the INHIBITION turned out to be 36.7%.

With `CC(NC(=O)CNc1cc2c(cc1Cl)OCCO2)c1ccco1` (stereo unspecified), the INHIBITION is -10.3%.

As for `CN1CCN(C(=O)c2cc3sccc3n2Cc2ccc(Cl)cc2)CC1`, the INHIBITION is given as 13.9%.

Consider `CC(NC(=O)N1CCC(n2cncn2)CC1)c1ccc(F)cc1` (stereo unspecified), for which the INHIBITION was 17.4%.

`O=C1CC(NS(=O)(=O)c2ccc(Cl)cc2)CN1` (stereo unspecified): the INHIBITION is on record as 45.5%.

As for `O=C1CCNc2ncc(-c3cccc(Cl)c3)cc2CN1C1CC1`, the INHIBITION is reported as 2.55%.

In the case of `CSc1nc2ncc3c(=O)n(CCN4CCCCC4)ccc3n2n1`, the INHIBITION worked out at 51%.

`Cc1ccc(NC(=O)Nc2cnc(N3CCN(C)CC3)nc2)cc1`: the INHIBITION is 37.4%.

Regarding `O=C(NC1CC1)c1nnn(-c2cccc(C(F)(F)F)c2)c1C1CC1`, the INHIBITION came out at 18.6%.

On to `CC(C)(C)c1cc(C(=O)N2CCOC(c3cnccn3)C2)[nH]n1` (stereo unspecified), for which the INHIBITION is recorded as 12.15%.

Consider `COc1ccccc1OCc1cc(C(=O)N2CC(O)C2)n[nH]1`, for which the INHIBITION amounted to -34.5%.

Regarding `CN(Cc1cc[nH]n1)C(=O)c1ccc2c(c1)nc(N1CC[C@H](O)C1)n2C`, the INHIBITION is recorded as 22.6%.

`CS(=O)(=O)Cc1ccc(C(=O)N2CCCC(n3cncn3)C2)o1` (stereo unspecified): the INHIBITION is 25.8%.

In the case of `c1cc(N2CCOCC(Cc3ccc4[nH]ccc4c3)C2)ncn1` (stereo unspecified), the INHIBITION amounted to 3.91%.

In the case of `Cc1ccccc1NC(=O)N1CC[C@@H]2CN(C)S(=O)(=O)[C@@H]2CC1`, the INHIBITION is given as -6.05%.

Regarding `Cc1cccc(S(=O)(=O)N2CCCc3c(c(=O)n(C)n3C)C2)c1`, the INHIBITION is 70.4%.

As for `O=C(c1noc2c1CCCC2)N1CCCC(c2nccs2)C1` (stereo unspecified), the INHIBITION is reported as 13.7%.

For `COc1ccc(-c2noc(C(N)CCSC)n2)cc1` (stereo unspecified), the INHIBITION stood at 36.2%.

As for `O=C(NCCn1nc(C2CCNC2)c2cccnc21)c1ccccc1` (stereo unspecified), the INHIBITION worked out at -11.7%.

As for `O=C(c1cncc(F)c1)N1CCC(c2ncc[nH]2)CC1`, the INHIBITION is 31.2%.

As to `Cc1cc(NC(=O)NCc2ccc(S(=O)(=O)N3CCCC3)s2)no1`, the INHIBITION is 68%.

Consider `CC(CNC(=O)CCc1ccccn1)c1ccsc1` (stereo unspecified), for which the INHIBITION is recorded as 22.2%.

On to `Cc1[nH]ncc1C(=O)N1CCCC(c2ccn[nH]2)C1` (stereo unspecified), for which the INHIBITION is listed as 23.5%.

Consider `O=C1CC(NCc2ccncc2)CN1Cc1cccc(F)c1` (stereo unspecified), for which the INHIBITION is on record as 63.5%.

Regarding `OC(CN(Cc1ccccc1)Cc1cccnc1)c1cccs1` (stereo unspecified), the INHIBITION worked out at 57.2%.

For the molecule `O=C(Cc1ccccn1)N1CC[C@]2(C[C@@H](Oc3ncccc3F)CO2)C1`, the INHIBITION was 35.8%.

Consider `Cc1nccn1-c1cc(CNC(=O)NCC2CCCO2)ccn1` (stereo unspecified), for which the INHIBITION amounted to -2.33%.

Take `COc1ccc(C2Nc3cc(Cl)ccc3C3=NCCN32)cc1O` (stereo unspecified): the INHIBITION was 28%.

Turning to `O=C1NC(c2ccccc2)=N[C@@]12CC[C@@H]1CN(Cc3ccccc3)C[C@@H]12`, the INHIBITION was found to be -21.3%.

Turning to `Cn1nc(COCC2CC2)c2c1CN(CC1CC1)CC2`, the INHIBITION came to 21.6%.

For the molecule `Cc1ncsc1CN1CCOC(C)(C(=O)N2CCOCC2)C1` (stereo unspecified), the INHIBITION is given as -3.94%.

For the molecule `COc1ccc(CN2CCC3(CC(C(=O)NCC(C)C)=NO3)C2)cc1` (stereo unspecified), the INHIBITION was determined as 78.2%.

Turning to `CC(=O)N1CCCC1c1nnn2cc(NCc3cccnc3)ccc12` (stereo unspecified), the INHIBITION is given as -15.3%.

Consider `CC(C)N(CC(=O)Nc1cccc(C(=O)N(C)C)c1)C1CC1`, for which the INHIBITION was -0.614%.

As for `COc1cc2c(cc1CNCc1cccnc1-n1cccn1)OC(C)C2` (stereo unspecified), the INHIBITION was found to be 68.9%.

As to `O=C(c1ccc[nH]1)N1CCCn2c(CNC3CCC3)nnc2C1`, the INHIBITION is recorded as 45.7%.

With `CCOCc1nn(CC2CC2)c2c1CN(Cc1ccco1)CC2`, the INHIBITION was determined as 12.4%.

Consider `COc1cccc(CNC(=O)CC2CSc3nc(C)c(C)c(=O)n32)c1` (stereo unspecified), for which the INHIBITION was found to be 27%.

On to `CC(=O)c1cc(CN2C[C@@H]3CC[C@H]2CN(S(C)(=O)=O)C3)cs1`, for which the INHIBITION was -52.2%.

`CC(C)Oc1ncc(C(=O)N2CCC(N(C)C)CC2)cc1Cl`: the INHIBITION is recorded as 26.6%.

In the case of `CCS(=O)(=O)N1CCC2(CC1)CN(c1ccsc1)C(=O)CO2`, the INHIBITION is 54.4%.

`Cc1cc(N2CCC(O)(CN(C)C)C2)c2cc3c(cc2n1)OCO3` (stereo unspecified): the INHIBITION turned out to be -7.02%.
